Assays:
Assay in all cases: DAPPL (digital affinity profiling via proximity ligation, sequencing); 10 mM Tris-HCl pH 7.5, 50 mM NaCl, 1 mM DTT, 4% glycerol, room temperature, 30 min; GST-TFs on glutathione beads, 16-mer random dsDNA library, 0.1% formaldehyde crosslink after washing; high values mean tight binding
Conditions in all cases: protein: recombinant; tags: N-terminal GST; dsDNA, one strand shown
[1] = target: T1, FLI1 (Homo sapiens, UniProt Q01543 1-452)
T1 sequence: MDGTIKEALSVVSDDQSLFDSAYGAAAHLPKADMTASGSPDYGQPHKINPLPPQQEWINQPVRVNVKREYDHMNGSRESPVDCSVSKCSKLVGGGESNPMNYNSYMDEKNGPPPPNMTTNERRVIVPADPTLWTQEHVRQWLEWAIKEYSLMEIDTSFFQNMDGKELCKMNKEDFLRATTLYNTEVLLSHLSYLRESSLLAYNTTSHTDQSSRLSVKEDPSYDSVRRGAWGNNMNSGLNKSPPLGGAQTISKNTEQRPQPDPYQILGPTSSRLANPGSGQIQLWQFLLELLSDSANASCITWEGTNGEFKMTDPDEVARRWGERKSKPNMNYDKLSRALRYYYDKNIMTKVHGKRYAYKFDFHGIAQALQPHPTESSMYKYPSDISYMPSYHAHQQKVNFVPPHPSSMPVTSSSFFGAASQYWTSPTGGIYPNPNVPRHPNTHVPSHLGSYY
In short: (§1)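 After expression in yeast as GST fusions, human transcription factors were bound to glutathione beads, DNA-barcoded and mixed with a tag-only sample. The pools were incubated with 200 nmole of a 16-mer random double-stranded DNA library in Tris/NaCl/DTT/glycerol buffer (30 min, room temperature), washed and crosslinked with 0.1% formaldehyde. Proximity ligation with BsaI/T4 ligase ran for 1 h at 37 °C, before PCR amplification and sequencing on an Illumina NextSeq500. Binding signal is a hexamer's read frequency for a factor divided by its frequency for the tag-only sample.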

[2] = target: T2, ELK1 (Homo sapiens, UniProt P19419 1-428)
T2 sequence: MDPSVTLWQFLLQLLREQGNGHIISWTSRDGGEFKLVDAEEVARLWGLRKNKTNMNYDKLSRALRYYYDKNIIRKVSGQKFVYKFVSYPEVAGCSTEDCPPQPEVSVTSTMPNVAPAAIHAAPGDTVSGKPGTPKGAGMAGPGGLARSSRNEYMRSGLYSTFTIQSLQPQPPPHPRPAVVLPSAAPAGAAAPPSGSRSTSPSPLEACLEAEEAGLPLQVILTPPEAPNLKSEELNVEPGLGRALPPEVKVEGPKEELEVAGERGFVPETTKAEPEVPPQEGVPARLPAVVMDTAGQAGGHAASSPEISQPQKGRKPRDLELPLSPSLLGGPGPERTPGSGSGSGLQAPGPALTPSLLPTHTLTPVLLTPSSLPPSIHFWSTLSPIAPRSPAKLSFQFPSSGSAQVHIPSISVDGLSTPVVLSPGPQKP
In short: as §1

[3] = target: T3, GABPA (Homo sapiens, UniProt Q06546 1-454)
T3 sequence: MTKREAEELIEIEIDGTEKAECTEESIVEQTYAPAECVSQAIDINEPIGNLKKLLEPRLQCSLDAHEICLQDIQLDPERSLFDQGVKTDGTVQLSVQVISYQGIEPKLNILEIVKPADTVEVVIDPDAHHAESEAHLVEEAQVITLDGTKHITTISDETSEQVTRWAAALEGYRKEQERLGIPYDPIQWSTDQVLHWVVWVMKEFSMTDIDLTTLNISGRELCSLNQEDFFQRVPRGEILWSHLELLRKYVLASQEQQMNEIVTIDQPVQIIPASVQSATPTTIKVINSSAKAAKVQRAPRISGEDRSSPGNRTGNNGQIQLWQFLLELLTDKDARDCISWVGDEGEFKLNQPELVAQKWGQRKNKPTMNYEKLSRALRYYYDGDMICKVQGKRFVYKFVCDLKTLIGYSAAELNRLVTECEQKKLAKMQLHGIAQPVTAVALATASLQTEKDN
In short: as §1

[4] = target: T4, ERG (Homo sapiens, UniProt P11308 1-479)
T4 sequence: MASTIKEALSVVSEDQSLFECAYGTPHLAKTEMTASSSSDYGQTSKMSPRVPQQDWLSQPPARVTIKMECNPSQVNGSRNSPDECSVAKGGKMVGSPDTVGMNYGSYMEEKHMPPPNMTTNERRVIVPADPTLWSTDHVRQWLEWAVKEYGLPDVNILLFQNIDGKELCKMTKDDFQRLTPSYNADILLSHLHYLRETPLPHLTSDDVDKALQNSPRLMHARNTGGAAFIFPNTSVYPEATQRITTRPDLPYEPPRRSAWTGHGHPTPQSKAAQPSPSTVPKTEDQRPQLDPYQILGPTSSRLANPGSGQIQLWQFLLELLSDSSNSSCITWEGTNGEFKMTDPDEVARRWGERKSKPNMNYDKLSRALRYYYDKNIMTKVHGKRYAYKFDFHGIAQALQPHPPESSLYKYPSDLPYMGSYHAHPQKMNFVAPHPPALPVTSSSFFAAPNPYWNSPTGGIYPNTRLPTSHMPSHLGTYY
In short: as §1

[5] = target: ELF1 (Homo sapiens, UniProt P32519 1-619)
ELF1, sequence (P32519 whole entry): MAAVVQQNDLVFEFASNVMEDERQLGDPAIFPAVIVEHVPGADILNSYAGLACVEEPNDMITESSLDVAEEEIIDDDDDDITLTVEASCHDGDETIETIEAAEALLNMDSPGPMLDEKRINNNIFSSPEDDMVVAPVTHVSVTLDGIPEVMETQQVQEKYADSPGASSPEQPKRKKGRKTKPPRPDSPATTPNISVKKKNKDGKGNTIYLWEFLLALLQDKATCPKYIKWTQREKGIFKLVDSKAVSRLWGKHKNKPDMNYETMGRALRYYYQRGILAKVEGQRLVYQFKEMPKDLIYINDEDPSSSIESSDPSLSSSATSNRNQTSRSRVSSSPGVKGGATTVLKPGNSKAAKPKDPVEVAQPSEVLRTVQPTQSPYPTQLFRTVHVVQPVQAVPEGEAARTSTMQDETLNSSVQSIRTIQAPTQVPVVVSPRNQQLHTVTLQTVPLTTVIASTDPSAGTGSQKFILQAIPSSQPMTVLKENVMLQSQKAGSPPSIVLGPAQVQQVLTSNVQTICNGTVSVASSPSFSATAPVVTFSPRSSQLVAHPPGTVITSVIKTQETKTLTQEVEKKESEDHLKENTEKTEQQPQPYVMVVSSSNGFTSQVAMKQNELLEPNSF
In short: as §1

[6] = target: T5, EHF (Homo sapiens, UniProt Q9NZC4 1-300)
T5 sequence: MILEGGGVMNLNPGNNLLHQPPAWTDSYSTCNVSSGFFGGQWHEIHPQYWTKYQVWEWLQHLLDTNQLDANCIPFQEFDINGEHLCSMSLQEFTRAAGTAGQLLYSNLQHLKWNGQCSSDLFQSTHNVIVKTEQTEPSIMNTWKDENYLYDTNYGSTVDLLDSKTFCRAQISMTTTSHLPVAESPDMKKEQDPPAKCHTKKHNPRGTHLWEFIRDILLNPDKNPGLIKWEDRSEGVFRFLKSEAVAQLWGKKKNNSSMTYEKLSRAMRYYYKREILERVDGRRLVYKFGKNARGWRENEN
In short: as §1

[7] = target: SPI1 (Homo sapiens, UniProt P17947 1-270)
In short: as §1

[8] = target: SPIB (Homo sapiens, UniProt Q01892 1-262)
SPIB, sequence (Q01892 whole entry): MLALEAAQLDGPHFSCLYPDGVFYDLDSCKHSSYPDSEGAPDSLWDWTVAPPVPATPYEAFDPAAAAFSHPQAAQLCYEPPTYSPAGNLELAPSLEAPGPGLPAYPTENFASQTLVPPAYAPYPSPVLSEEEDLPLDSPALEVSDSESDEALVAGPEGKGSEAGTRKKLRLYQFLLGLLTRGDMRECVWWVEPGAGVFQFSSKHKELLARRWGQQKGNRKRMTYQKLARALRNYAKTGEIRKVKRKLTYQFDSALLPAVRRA
In short: as §1

[9] = target: T6, ELK3 (Homo sapiens, UniProt P41970 1-407)
T6 sequence: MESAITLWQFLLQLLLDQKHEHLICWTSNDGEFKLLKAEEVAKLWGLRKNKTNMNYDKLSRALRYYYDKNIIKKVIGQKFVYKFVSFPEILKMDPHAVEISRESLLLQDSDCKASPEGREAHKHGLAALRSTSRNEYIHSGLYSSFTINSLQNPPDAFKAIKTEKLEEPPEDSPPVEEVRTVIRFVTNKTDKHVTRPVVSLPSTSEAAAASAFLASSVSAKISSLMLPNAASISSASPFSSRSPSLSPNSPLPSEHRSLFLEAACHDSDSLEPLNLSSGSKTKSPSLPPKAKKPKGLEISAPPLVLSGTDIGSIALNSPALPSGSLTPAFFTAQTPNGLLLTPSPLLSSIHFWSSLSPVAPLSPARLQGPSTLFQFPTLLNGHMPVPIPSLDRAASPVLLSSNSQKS
In short: as §1

[10] = target: T7, FEV (Homo sapiens, UniProt Q99581 1-238)
T7 sequence: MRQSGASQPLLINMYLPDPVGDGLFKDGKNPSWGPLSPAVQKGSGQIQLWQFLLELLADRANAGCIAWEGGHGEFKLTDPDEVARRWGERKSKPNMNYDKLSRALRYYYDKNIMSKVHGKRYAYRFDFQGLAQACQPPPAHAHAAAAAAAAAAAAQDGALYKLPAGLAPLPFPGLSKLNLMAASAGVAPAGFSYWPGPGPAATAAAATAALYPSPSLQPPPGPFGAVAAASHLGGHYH
In short: as §1

[11] = target: ETV5 (Homo sapiens, UniProt P41161 1-510)
ETV5, sequence (P41161 whole entry): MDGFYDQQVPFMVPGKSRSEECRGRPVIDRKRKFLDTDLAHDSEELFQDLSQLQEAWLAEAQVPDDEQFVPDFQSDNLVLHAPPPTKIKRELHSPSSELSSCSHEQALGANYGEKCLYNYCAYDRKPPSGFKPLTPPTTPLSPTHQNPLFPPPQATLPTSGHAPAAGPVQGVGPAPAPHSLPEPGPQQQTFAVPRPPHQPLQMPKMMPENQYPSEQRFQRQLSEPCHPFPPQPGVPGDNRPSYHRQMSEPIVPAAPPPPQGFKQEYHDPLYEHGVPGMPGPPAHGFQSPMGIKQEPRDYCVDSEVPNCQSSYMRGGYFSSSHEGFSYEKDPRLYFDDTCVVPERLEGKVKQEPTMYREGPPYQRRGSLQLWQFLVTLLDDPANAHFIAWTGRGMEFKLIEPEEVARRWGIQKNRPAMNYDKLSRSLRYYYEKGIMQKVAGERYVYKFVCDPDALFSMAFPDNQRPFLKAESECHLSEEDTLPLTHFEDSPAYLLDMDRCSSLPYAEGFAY
In short: as §1

[12] = target: T8, SPIC (Homo sapiens, UniProt Q8N5J4 1-248)
T8 sequence: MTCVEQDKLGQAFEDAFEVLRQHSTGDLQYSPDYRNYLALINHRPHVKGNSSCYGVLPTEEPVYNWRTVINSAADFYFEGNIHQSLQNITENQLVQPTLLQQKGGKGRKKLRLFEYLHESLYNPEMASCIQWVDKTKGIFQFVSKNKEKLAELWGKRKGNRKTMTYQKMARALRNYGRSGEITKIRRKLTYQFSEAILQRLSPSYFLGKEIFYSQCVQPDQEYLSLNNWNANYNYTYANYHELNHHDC
In short: as §1

[13] = target: ELF4 (Homo sapiens, UniProt Q99607 1-663)
ELF4, sequence (Q99607 whole entry): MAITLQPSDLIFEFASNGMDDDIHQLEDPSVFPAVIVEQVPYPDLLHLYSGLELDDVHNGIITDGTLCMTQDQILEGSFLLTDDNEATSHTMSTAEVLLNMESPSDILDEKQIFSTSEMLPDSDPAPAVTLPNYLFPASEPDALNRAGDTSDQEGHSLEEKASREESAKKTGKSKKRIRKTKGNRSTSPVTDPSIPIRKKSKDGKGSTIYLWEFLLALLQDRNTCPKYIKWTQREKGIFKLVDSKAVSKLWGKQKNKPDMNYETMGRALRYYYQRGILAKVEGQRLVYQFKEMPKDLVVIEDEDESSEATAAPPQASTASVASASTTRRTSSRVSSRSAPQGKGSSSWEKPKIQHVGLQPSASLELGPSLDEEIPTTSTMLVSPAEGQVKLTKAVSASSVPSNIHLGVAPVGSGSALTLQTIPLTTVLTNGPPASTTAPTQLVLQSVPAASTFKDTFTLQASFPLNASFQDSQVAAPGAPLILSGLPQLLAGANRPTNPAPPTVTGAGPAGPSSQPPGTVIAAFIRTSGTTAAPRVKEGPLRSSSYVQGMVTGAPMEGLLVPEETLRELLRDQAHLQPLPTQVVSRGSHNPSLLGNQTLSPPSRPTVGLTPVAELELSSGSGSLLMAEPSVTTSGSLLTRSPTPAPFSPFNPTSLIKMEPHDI
In short: as §1

[14] = target: T9, ELK4 (Homo sapiens, UniProt P28324-2 1-405)
T9 sequence: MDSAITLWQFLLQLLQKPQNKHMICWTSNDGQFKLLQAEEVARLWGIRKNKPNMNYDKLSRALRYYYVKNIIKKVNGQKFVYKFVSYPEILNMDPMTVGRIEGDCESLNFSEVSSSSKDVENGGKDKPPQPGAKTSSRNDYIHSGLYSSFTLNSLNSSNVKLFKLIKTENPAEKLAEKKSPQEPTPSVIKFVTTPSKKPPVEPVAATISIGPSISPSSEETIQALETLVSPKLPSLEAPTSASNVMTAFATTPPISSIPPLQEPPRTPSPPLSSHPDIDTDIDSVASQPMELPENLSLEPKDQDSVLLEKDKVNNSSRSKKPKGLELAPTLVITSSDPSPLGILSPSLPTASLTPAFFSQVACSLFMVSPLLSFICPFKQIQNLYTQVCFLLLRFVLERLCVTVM
In short: as §1

[15] = target: T10, ETV2 (Homo sapiens, UniProt O00321 1-342)
T10 sequence: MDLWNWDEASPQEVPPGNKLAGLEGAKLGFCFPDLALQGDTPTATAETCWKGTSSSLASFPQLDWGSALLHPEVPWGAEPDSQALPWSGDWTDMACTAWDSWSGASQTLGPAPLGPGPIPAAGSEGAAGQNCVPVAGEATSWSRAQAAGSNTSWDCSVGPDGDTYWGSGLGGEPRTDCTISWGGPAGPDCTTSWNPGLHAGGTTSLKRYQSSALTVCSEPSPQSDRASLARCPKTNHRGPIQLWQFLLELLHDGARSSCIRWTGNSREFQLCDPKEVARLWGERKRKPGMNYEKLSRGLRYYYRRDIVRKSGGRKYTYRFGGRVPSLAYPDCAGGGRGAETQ
In short: as §1

[16] = target: T11, ELF3 (Homo sapiens, UniProt P78545 1-371)
T11 sequence: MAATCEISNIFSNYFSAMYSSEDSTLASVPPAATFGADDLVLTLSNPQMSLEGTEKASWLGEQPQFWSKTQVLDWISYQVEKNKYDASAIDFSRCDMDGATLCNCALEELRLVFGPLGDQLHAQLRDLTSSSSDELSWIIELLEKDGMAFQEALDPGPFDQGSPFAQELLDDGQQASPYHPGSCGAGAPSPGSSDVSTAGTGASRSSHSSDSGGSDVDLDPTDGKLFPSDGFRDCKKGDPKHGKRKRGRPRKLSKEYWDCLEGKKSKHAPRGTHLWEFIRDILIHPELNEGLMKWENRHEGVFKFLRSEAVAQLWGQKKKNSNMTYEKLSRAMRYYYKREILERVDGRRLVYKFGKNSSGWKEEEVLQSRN
In short: as §1

[17] = target: ETV1 (Homo sapiens, UniProt P50549 1-477)
ETV1, sequence (P50549 whole entry): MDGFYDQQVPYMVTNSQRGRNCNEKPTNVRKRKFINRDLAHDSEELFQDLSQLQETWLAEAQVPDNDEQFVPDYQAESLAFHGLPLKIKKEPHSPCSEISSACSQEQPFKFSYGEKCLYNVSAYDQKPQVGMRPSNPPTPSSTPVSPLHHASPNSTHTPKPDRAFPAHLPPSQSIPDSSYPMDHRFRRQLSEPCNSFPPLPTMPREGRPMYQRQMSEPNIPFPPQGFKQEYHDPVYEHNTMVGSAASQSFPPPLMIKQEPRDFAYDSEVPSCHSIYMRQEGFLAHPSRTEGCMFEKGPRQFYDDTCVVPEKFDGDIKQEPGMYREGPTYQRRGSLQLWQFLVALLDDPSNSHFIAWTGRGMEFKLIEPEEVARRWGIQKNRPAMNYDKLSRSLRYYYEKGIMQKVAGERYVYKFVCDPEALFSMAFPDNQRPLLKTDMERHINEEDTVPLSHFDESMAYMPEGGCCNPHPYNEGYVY
In short: as §1

In the case of CTGTGC, the binding signal [1] is reported as 1.09 fold enrichment (6-mer frequency, TF over GST control), the binding signal [2] is reported as 1.18 fold enrichment (6-mer frequency, TF over GST control) and the binding signal [3] is reported as 1.12 fold enrichment (6-mer frequency, TF over GST control). For the same sequence, the binding signal [4] was 1.11 fold enrichment (6-mer frequency, TF over GST control), the binding signal [5] was 1.14 fold enrichment (6-mer frequency, TF over GST control) and the binding signal [6] was 1.02 fold enrichment (6-mer frequency, TF over GST control). For the same sequence, the binding signal [7] was 1.02 fold enrichment (6-mer frequency, TF over GST control), the binding signal [8] was 1.13 fold enrichment (6-mer frequency, TF over GST control) and the binding signal [9] was 1.09 fold enrichment (6-mer frequency, TF over GST control). For the same sequence, the binding signal [10] was 1.03 fold enrichment (6-mer frequency, TF over GST control), the binding signal [11] was 1.17 fold enrichment (6-mer frequency, TF over GST control) and the binding signal [12] was 1.27 fold enrichment (6-mer frequency, TF over GST control). The binding signal [13] was 1.21 fold enrichment (6-mer frequency, TF over GST control), the binding signal [14] was 1.12 fold enrichment (6-mer frequency, TF over GST control) and the binding signal [15] was 1.25 fold enrichment (6-mer frequency, TF over GST control). The binding signal [16] was 1.08 fold enrichment (6-mer frequency, TF over GST control) and the binding signal [17] was 1.12 fold enrichment (6-mer frequency, TF over GST control).
